# Out of some 310,000 compounds screened, about 14,000 (4.5%) showed an effect of 50% or more. Effects have a minus sign here. This is one part of a sample in which strong results are shown more often than they occur.
# Biological target: human ether-à-go-go-related gene (hERG) potassium channel (human, UniProt Q12809)
# Assay: primary screen, population patch clamp on CHO cells stably expressing hERG; higher = less effect of the substance
# 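Also: peak tail current of the secondary pulse compared with the same well before compound.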
# Chain of human ether-à-go-go-related gene (hERG) potassium channel (Q12809 whole entry, looked up): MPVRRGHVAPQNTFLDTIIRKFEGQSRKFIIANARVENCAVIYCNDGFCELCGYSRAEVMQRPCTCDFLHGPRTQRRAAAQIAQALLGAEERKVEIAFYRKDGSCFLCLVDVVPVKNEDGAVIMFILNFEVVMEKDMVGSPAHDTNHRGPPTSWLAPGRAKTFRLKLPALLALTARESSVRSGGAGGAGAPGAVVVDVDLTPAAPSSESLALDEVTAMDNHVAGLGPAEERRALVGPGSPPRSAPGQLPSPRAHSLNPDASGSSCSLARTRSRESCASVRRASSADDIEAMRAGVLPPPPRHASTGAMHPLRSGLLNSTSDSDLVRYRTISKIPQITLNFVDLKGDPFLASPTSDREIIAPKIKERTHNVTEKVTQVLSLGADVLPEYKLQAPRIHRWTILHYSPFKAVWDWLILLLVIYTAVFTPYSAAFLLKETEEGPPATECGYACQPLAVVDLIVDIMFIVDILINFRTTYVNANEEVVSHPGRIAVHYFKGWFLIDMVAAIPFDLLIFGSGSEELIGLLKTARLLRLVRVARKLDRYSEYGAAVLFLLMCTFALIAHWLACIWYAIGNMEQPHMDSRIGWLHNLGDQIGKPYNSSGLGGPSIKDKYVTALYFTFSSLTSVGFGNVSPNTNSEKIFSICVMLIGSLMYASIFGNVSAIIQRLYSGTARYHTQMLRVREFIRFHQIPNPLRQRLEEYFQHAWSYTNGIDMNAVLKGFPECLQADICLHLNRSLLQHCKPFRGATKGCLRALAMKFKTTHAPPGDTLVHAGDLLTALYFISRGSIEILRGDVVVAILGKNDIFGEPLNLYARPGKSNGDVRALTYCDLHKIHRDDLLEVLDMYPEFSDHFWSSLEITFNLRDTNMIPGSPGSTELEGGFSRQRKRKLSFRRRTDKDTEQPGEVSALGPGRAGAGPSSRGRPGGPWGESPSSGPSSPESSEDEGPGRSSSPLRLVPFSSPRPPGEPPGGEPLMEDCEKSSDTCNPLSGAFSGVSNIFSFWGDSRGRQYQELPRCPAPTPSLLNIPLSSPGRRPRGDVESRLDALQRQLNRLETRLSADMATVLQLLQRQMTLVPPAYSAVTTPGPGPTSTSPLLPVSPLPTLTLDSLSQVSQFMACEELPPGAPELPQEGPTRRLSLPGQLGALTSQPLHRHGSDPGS
row,SMILES,"hERG current change (%, negative = inhibition) at 10uM [%]"
1,CC(Oc1cccc(Cl)c1)C(=O)Nc1ccc(S(=O)(=O)NC2=NCCCCC2)cc1 (stereo not shown),-22.5
2,CN1C[C@H](CNC(=O)OCc2ccccc2)C[C@@H]2c3cccc4c3c(cn4C)C[C@H]21,-61.9
3,COCCOCC(O)CN1CCN(c2ccc(C)cc2)CC1.O=C(O)C(=O)O (stereo not shown),-11.2
4,Cn1c(=O)n(C)c2cc([N+](=O)[O-])c(N3CCNCC3)cc21,5.58
5,CC(C)Cc1nnc(NC(=O)CCC(=O)N2CCN(c3ccc(F)cc3)CC2)s1,1.08
6,OCCOCCn1c(C(CO)Nc2nc(-c3cccc(Br)c3)cs2)nc2ccccc21 (stereo not shown),-12.5
7,c1ccc(CN2C3=NCCN3c3ccccc32)cc1,-39.5
8,COc1cc(CCCN2C(=S)NC[C@H]2Cc2ccc(O)cc2)cc(OC)c1OC,-16.4
9,O=C(CCn1nc(-c2ccc(Cl)cc2)ccc1=O)N1CCC2(CC1)OCCO2,-39.8
10,CCOC(=O)c1ccc(COC(=O)CCc2nc(-c3ccccc3)c(-c3ccccc3)o2)cc1,1.13
11,CCc1ccc(CN2CCCC(CCC(=O)N3CCN(c4ccccn4)CC3)C2)o1 (stereo not shown),-58.7
12,Cl.O=C1CC2(CCCC2)CC(=O)N1CCCCN1CCN(c2ncccn2)CC1,-35.9
13,Cc1c(C)c2ccc(OCC(=O)NCCCn3ccnc3)cc2oc1=O,14
14,O=C(c1c[nH]c2ccccc12)C(O)C(c1ccccc1)N1CCOCC1 (stereo not shown),-0.703
15,Cc1ccc(NC(=O)COC(=O)CCC(=O)c2cccs2)cc1,-6.94
16,N#CCC(=O)Nc1ccc(C(=O)NCC2(N3CCOCC3)CCCCC2)cc1,7.48
17,CCC(=O)N1CCN(c2ccccc2NC(=O)Cc2ccc(Cl)cc2)CC1,-68.6
18,O=C(NCCCN1CCCC1)Nc1ccccc1[N+](=O)[O-],18.1
19,N/C(=N\OC(=O)/C=C/c1ccccc1)c1ccncc1,-52.3
20,CC(OC(=O)C1CCN(S(=O)(=O)c2ccc(Cl)cc2)CC1)C(=O)N1CCc2ccccc21 (stereo not shown),-16.4
21,Cc1ccc(C(=O)NC2CCCC(C)C2C)cc1S(=O)(=O)N1CCCCC1 (stereo not shown),-20.6
22,COc1ccc(C(=O)COC(=O)c2ccn(C)n2)cc1,-14.5

row,SMILES,"hERG current change (%, negative = inhibition) at 10uM [%]"
1,CN(C)C(=O)CSc1ccc(S(=O)(=O)N2CCOCC2)cn1,10.6
2,Cc1cccc(N(CC(=O)NC2CCCC2)C(=O)c2csnn2)c1C,19.5
3,COc1ccc(C(=O)C2CCCN(C3Cc4ccccc4C3)C2)c(OC)c1 (stereo not shown),-76.5
4,C=CCSC1=C(C#N)C(c2ccccc2OC)CC(=O)N1 (stereo not shown),-2.19
5,O=C(NC1CC1)C1CCN(Cc2cnn(-c3ccccc3)c2-n2cccc2)CC1,-23.5
6,CCOC(=O)c1c(CC(C)C)csc1NC(C)=O,-2.62
7,COc1cc(NC(=O)CN2CCC(Cc3ccccc3)CC2)c(C)cc1[N+](=O)[O-],6.01
8,Cc1nc2ncnn2c(C)c1CCC(=O)NC(C)CCc1ccco1 (stereo not shown),-8.57
9,CCCCC(=O)Nc1nc(C)c(-c2csc(Nc3cc(OC)ccc3OC)n2)s1,5.95
10,CC(C)(C)NC(=O)N1CCCN(c2ccc(C(F)(F)F)cn2)CC1,-0.47
11,CCN1CCN(S(=O)(=O)Cc2ccccc2)CC1,8.52
12,O=Cc1cn(Cc2ccccc2)nc1-c1cccnc1,7.48
13,O=C(CSc1nnc(COc2cccc3ccccc23)o1)N1c2ccccc2CCc2ccccc21,7.68
14,COc1ccc(-[n+]2c(-c3ccccc3)cc(-c3ccccc3)cc2-c2ccccc2)cc1.[O-][Cl+3]([O-])([O-])[O-],-71.9
15,CCC1CCCCN1C(=O)c1cccc(S(=O)(=O)Nc2cc(C(F)(F)F)ccc2Cl)c1 (stereo not shown),2.59
16,CSc1ccc2c(c1)C(N1CCN(C)CC1)Cc1ccccc1S2.O=C([O-])/C=C\C(=O)[O-] (stereo not shown),-65.2
17,CCOc1cccc(/C=N/Nc2ccc(S(=O)(=O)N(CC)CC)cn2)c1O,6.79
18,Cc1ccc2[nH]c3c(=O)n(CCCN4CCN(C)CC4)cnc3c2c1,-37
19,COc1ccc(N(CC(O)Cn2cnc3ccccc32)S(=O)(=O)c2ccc(C)cc2)cc1 (stereo not shown),-58
20,CN(Cc1ccco1)S(=O)(=O)c1nnc(NC(=O)c2ccccc2Cl)s1,15
21,Cc1ccc(N2C(=O)C(CN(C)C)C2c2ccccc2)cc1 (stereo not shown),-33.1
22,CNC(=S)N1CCN(c2ccc(Cl)c(Cl)c2)CC1,-6.17

row,SMILES,"hERG current change (%, negative = inhibition) at 10uM [%]"
1,CC(C)N1CCC(N2CCN(Cc3cc4c(cc3Cl)OCO4)CC2CCO)CC1 (stereo not shown),-18.5
2,CC12CCC(=O)N1C(C(=O)Nc1ccc(S(=O)(=O)N3CCCCC3)cc1)CS2 (stereo not shown),-5.09
3,Nc1ccc2c(c1)ncn2CCCn1cnc2cc(N)ccc21,-14.7
4,Cc1cc(NC(=S)N(CCN2CCCCC2)Cc2ccco2)ccc1Cl,-55.3
5,CCOC(=O)c1c(S(=O)(=O)NCCc2ccc(OC)c(OC)c2)c(C)n(C)c1C,4.97
6,CCOc1ccc(/C=N/Nc2ccccc2)cc1,17.6
7,O=C(c1ccc(F)cc1)C1CCN(C(=O)c2ccccc2)CC1,-9.13
8,O=C(NCCCNC(=O)c1ccc(-c2cccc(Cl)c2)o1)c1cnccn1,-31.8
9,CCc1nc2c(c(=O)c3ccccc3n2C)c(=O)n1CCc1ccc(OC)cc1,-74.9
10,O=S(=O)(c1ccccc1)N(CC(O)COc1ccccc1)c1ccccc1 (stereo not shown),-26.6
11,C=CCn1cccc(C(=O)Nc2cc(OC)ccc2OC)c1=O,1.46
12,COc1ccc(Cn2c(C)c(C)c(C#N)c2NC(=O)Nc2ccc(F)cc2)cc1,-3.49
13,CCOC(=O)C1(CC2CCCCO2)CCN(Cc2c(C)cc(C)cc2-n2cccn2)CC1 (stereo not shown),-77.8
14,O=c1c(C=NCc2cccnc2)c(C(F)(F)F)[nH]n1-c1nc2ccccc2s1,9.04
15,CCN(CC)CCNC(=S)Nc1ccc2nc(N3CCOCC3)cc(C)c2c1,11.7
16,O=C(Nc1ccccc1OC(F)F)C1CCCN1C(=O)c1cccs1 (stereo not shown),1.98
17,Cc1ccc(S(=O)(=O)NC(CCc2ccccc2)CC(=O)C(C)(C)C)cc1 (stereo not shown),-0.463
18,CCOC(=O)Cn1nnnc1CN(Cc1ccccc1)Cc1cc2cc(CC)ccc2[nH]c1=O,-11.2
19,CC(OC(=O)c1cccc(S(=O)(=O)N2CCOCC2)c1)C(=O)NC1CCCCC1C (stereo not shown),5.52
20,c1coc(Cn2c(SCc3nc4ccccc4[nH]3)nnc2-c2cnccn2)c1,-56.3
21,Cn1c(CN2CCCC2)nc2cc(NC(=O)COc3ccccc3)ccc21,-34.1
22,OCCN1CCN(c2ncnc3scc(-c4ccc(F)cc4)c23)CC1,-22.1

row,SMILES,"hERG current change (%, negative = inhibition) at 10uM [%]"
1,O=[N+]([O-])c1cccc(CN2CCCCCC2)c1,5.75
2,CCCN(C(=O)c1c(-c2ccccc2)noc1C)c1c(N)n(Cc2ccccc2)c(=O)[nH]c1=O,1.43
3,O=C(CN1CCN(Cc2ccccc2)CC1)Nc1ccc(F)c(F)c1.O=C(O)C(=O)O,-57.1
4,COc1ccccc1-n1c(-c2ccccc2)c[n+]2c1CCc1ccccc1-2.[Br-],-74.1
5,CCCNc1ncnc2sc(C)c(C)c12,-1.05
6,CCOC(=O)N1CCN(C(=O)c2cccn3c(=O)c4cc(Br)ccc4nc23)CC1,-68.2
7,Cc1ccc(-n2nc3c(N4CCC(C(=O)N5CCC(C(N)=O)CC5)CC4)nnc(C)c3c2C)cc1,12
8,O=C(NC(=S)N1CCN(c2ccc([N+](=O)[O-])cc2)CC1)c1ccc(F)cc1,-58.5
9,CCOc1cc(C=C2C(=O)NC(=O)NC2=O)ccc1OCC(=O)N1CCOCC1,7.28
10,NNc1nc2c(Cl)ccc(Cl)c2s1,18.6
11,COc1ccccc1C(CNC(=O)c1cccc(NS(=O)(=O)c2ccc(C)c(F)c2)c1)N(C)C (stereo not shown),-42.5
12,COc1ccc2cnn(-c3ccc(OC(F)(F)Cl)cc3)c(=O)c2c1OC,6.28
13,Cc1cccc(C(CC(=O)N2CCCCC2)c2ccccc2)c1O (stereo not shown),-34.2
14,CCCN1C(=O)c2ccccc2NC1c1ccc(Br)cc1 (stereo not shown),-18.1
15,O=C(CCC(=O)c1ccc(F)cc1)Nc1cccnc1,1.31
16,COC(=O)c1ccc(C(=O)OC)c(NC(=O)CN(C)Cc2ccc(Cl)c(Cl)c2)c1,5.46
17,CCOC(=O)Cc1csc(NC(=S)NC(=O)c2ccc(F)cc2)n1,11.9
18,COc1cc(C(=O)N2CCN(CC(O)COc3ccccc3)CC2)cc(OC)c1OC (stereo not shown),4.32
19,Cn1c(SCc2nc3ccccc3c(=O)[nH]2)nc2ccccc21,0.933
20,COc1ccc(-c2nn(CCC#N)cc2C(=O)NCc2ccccc2)cc1OC,-42.3
21,CCN1/C(=C2\SC(=S)N(Cc3ccccc3)C2=O)Sc2ccccc21,13.6
22,Cc1c(Cl)cccc1N=C1SCCN1C(=O)CN1C(=O)NC2(CCCC2)C1=O,-16.5
